Data as given in PubChem BioAssay (EPA / NIEHS).
Records with an inconclusive call do not appear. The source made the active and inactive calls. Rule for the calls: active = hit-call score of the fitted dose curve at least 0.9, where 1 is the maximum; inconclusive = response in the unintended direction; inactive = score below 0.9.

Assays:
[1] = target: rat Neurokinin-3 Receptor (NK3), Tacr3 (gene 24808) (UniProt P16177); assay: NVS_GPCR_rNK3: NovaScreen (NVS) G Protein-Coupled Receptor Assay for rat Neurokinin-3 Receptor (NK3) (AID 2283310)
Summary of the method: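 Filter-based radioligand displacement on rat cortex membrane preparations, read by scintillation 2 h post-dose. Chemicals first tested in duplicate at 25 uM; actives followed up in concentration series with a 50 uM maximum.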

[2] = target: rat Opioid Receptor, Non-selective Sodium (Na+) Binding, Oprm1 (gene 25601) (UniProt P33535); assay: NVS_GPCR_rOpiate_NonSelectiveNa: NovaScreen (NVS) G Protein-Coupled Receptor Assay for rat Opioid Receptor, Non-selective Sodium (Na+) Binding (AID 2283311)
Summary of the method: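 Filtration radioligand binding on rat forebrain membrane preparations, read 1.5 h after dosing. Single-concentration 25 µM primary screen in duplicate, followed by singleton concentration series to 50 µM max for actives; DMSO baseline.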

[3] = target: rat Somatostatin Receptor (SST), Sstr1 (gene 25033) (UniProt P28646); assay: NVS_GPCR_rSST: NovaScreen (NVS) G Protein-Coupled Receptor Assay for rat Somatostatin Receptor (SST) (AID 2283314)
Summary of the method: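 Single-concentration duplicate screen (25 uM), then concentration-response up to 50 uM for chemicals passing a threshold such as 30% inhibition. Membranes came from rat forebrain. Binding was measured 1 h post-dose by filter radiodetection and scintillation, relative to DMSO.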

NCBI gene 257648 = assay: NVS_IC_rCaChN: NovaScreen (NVS) Ion Channel Assay for Calcium Channel, Type N (CaChN) (AID 2283317)
[4] = target: rat Opioid Receptor, Non-selective Binding, Oprm1 (gene 25601) (UniProt P33535); assay: NVS_GPCR_rOpiate_NonSelective: NovaScreen (NVS) G Protein-Coupled Receptor Assay for rat Opioid Receptor, Non-selective Binding (AID 2283318)
Summary of the method: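 Filter-based radioligand displacement using rat forebrain membrane preparations, measured 1.5 h post-dosing. Single-concentration duplicate screen at 25 uM, follow-up in concentration series; activity taken as signal loss relative to DMSO.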

rat Opioid Receptor, Non-selective Sodium (Na+) Binding, Oprm1 (gene 25601), sequence (P33535 whole entry, looked up): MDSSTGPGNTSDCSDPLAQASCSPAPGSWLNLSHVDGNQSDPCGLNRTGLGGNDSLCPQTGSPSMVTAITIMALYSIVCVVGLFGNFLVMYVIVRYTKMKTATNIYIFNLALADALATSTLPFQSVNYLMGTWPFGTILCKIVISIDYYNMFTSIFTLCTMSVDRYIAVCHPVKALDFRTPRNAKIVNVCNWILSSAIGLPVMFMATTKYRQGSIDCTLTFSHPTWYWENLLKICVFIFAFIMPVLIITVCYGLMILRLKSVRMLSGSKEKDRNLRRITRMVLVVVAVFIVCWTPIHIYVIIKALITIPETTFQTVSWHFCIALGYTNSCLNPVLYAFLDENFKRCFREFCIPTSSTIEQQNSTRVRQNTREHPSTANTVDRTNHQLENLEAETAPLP
rat Opioid Receptor, Non-selective Binding, Oprm1 (gene 25601), sequence (P33535 whole entry, looked up): as above
rat Neurokinin-3 Receptor (NK3), Tacr3 (gene 24808), sequence (P16177 whole entry, looked up): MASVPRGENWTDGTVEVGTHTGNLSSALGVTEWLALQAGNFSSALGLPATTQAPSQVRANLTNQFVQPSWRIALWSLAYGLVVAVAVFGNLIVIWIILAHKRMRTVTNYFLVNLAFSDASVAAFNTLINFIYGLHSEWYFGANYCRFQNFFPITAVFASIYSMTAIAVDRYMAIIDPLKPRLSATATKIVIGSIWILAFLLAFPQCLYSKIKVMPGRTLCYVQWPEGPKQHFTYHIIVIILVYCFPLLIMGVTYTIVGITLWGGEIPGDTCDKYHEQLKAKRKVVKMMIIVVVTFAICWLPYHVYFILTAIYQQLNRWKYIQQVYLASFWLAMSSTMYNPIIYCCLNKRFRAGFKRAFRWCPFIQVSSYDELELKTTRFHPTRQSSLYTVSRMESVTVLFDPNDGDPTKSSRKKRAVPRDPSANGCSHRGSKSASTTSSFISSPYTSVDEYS
rat Somatostatin Receptor (SST), Sstr1 (gene 25033), sequence (P28646 whole entry, looked up): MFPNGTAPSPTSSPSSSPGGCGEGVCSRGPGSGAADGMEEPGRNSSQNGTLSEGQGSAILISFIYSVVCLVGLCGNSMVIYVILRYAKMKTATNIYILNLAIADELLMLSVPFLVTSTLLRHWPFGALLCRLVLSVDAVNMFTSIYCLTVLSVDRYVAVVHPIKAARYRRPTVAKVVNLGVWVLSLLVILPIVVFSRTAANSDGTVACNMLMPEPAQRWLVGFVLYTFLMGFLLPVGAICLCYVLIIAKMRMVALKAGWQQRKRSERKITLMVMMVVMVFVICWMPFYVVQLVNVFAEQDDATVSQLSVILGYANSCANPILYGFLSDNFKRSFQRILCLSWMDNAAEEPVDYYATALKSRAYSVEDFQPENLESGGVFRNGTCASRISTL

CCCCCCCCCC[N+](C)(C)CCCCCCCCCC
outcome [1]: inactive
outcome [2]: inactive
outcome [3]: inactive
AC50 (NCBI gene 257648): 41.7 µM (active)

CC(C)(c1ccccc1)c1ccc(O)cc1
outcome [2]: inactive

CC1=C2C[C@H]3[C@@H](CC=C4C[C@@H](O)CC[C@@]43C)[C@@H]2CC[C@]12O[C@@H]1C[C@H](C)CN[C@H]1[C@H]2C
outcome [4]: inactive
